Laboratory results reported in PubChem BioAssay (Tox21).
Results filed as inconclusive are left out. Calls of active or inactive are those of the source. Unless noted, calls follow the shape of the dose curve; as a rule, active = well fitted curve in the direction sought with a large enough effect in the repeat runs; inconclusive = weak or mixed curves; inactive = no such curve, though single readings can be large; an effect the other way counts as inactive or inconclusive.

Legend:
[1] = qHTS assay to identify small molecule antagonists of the glucocorticoid receptor (GR) signaling pathway - cell viability counter screen (AID 720693); also: nearly all actives have a fitted effect of over 55% in size
[2] = qHTS assay for identifying genotoxic compounds that show differential cytotoxicity against isogenic chicken DT40 cell lines with known DNA damage response pathways - wild type cell line (AID 743012); also: nearly all actives have a fitted effect of over 60% in size; also: potency is read from the fitted curve at half-maximal effect
Outline: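 Wild type DT40, 300 cells/well, ~0.5 h settle at 37 C/5% CO2; compounds in DMSO added by pintool; 40 h at 37 C/5% CO2; CellTiter-Glo, 30 min RT; luminescence.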

[3] = qHTS assay to identify small molecule antagonists of the androgen receptor (AR) signaling pathway - cell viability counter screen (AID 743033; also: nearly all actives have a fitted effect of over 45% in size)
[4] = qHTS assay to identify small molecule antagonists of the thyroid receptor (TR) signaling pathway - cell viability counter screen (AID 743064); also: nearly all actives have a fitted effect of over 50% in size
Outline: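 Same-well viability check: GH3.TRE-Luc cells stimulated with 1 nM T3 alongside test compound for 23.5 h, followed by CellTiter-Fluor fluorescence.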

[5] = qHTS assay to identify small molecule antagonists of the thyroid receptor (TR) signaling pathway (AID 743065); also: series mostly up to about 70 µM; nearly all actives have a fitted effect of over 55% in size
Outline: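 GH3.TRE-Luc rat pituitary cells carrying two TR response elements driving luciferase were plated for 4 h, given compound plus 1 nM T3 (final), and incubated 23.5 h at 37 C. ONE-Glo luminescence measured reporter inhibition; CellTiter-Fluor fluorescence tracked cytotoxicity.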

[6] = test system: thyroid hormone receptor (rat, GH3 cells); test: qHTS assay to identify small molecule agonists of the thyroid receptor (TR) signaling pathway (AID 743066; calls by dose curve)
[7] = target: Estrogen receptor (Homo sapiens) (UniProt P03372); test: qHTS assay to identify small molecule antagonists of the estrogen receptor alpha (ER-alpha) signaling pathway (AID 743069; active = well fitted curve in the direction sought with a large enough effect in the signal ratio in the repeat runs, not every such curve was filed as active; the % refers to the signal ratio)
Chain of Estrogen receptor (Homo sapiens) (P03372 whole entry, looked up): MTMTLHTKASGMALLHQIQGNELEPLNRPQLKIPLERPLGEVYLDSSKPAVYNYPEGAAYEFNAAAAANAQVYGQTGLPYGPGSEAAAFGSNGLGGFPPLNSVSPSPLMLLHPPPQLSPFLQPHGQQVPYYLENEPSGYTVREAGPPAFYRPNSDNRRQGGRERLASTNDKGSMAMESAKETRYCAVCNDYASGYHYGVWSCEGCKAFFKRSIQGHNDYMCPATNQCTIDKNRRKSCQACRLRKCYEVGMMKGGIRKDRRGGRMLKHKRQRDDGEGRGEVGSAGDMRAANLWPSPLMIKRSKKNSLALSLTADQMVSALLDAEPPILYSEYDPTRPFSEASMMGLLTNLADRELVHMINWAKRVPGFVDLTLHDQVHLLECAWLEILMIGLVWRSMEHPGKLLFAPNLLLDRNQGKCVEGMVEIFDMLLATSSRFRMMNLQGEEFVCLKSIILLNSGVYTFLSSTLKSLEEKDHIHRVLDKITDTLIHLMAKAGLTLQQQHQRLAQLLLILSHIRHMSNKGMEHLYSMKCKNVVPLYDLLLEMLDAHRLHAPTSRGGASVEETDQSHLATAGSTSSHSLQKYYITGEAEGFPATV
Outline: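 HEK293 cells stably carrying an ER-alpha-UAS-bla beta-lactamase reporter were pre-cultured overnight in 2% charcoal-stripped FBS medium. Test compounds in DMSO were added together with 17beta-estradiol for 18 hr at 37C. Read-out was fluorescence after 2 hr with LiveBLAzer B/G FRET substrate at room temperature.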

[8] = qHTS assay to identify small molecule antagonists of the estrogen receptor alpha (ER-alpha) signaling pathway - cell viability counter screen (AID 743074; calls by dose curve; also: nearly all actives have a fitted effect of over 45% in size)
[9] = target: Estrogen receptor (Homo sapiens) (UniProt P03372); test: qHTS assay to identify small molecule agonists of the estrogen receptor alpha (ER-alpha) signaling pathway (AID 743075; calls by dose curve)
[10] = target: Estrogen receptor (Homo sapiens) (UniProt P03372); test: qHTS assay to identify small molecule agonists of the estrogen receptor alpha (ER-alpha) signaling pathway using the BG1 cell line (AID 743079); also: nearly all actives have a fitted effect of over 20% in size
[11] = qHTS assay to identify small molecule antagonists of the estrogen receptor alpha (ER-alpha) signaling pathway using the BG1 cell line (AID 743080; calls by dose curve;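 also: BG1 cells stimulated with 17beta-estradiol alongside compound; series mostly up to about 70 µM; nearly all actives have a fitted effect of over 25% in size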)
Outline: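 Seeding, 24 h rest, compound transfer from DMSO, 17beta-estradiol addition, 21.5 h incubation, CellTiter-Fluor (30 min, 37 C), then ONE-Glo (30 min, room temperature): this sequence was run on BG1-Luc-4E2 reporter cells.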

[12] = qHTS assay to identify small molecule antagonists of the estrogen receptor alpha (ER-alpha) signaling pathway using the BG1 cell line - cell viability counter screen (AID 743081);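 also: compound given together with 17beta-estradiol as the ER stimulus; series mostly up to about 70 µM; nearly all actives have a fitted effect of over 45% in size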
Aromatase (Homo sapiens) = Aromatase (Homo sapiens) (UniProt P11511); test: qHTS assay to identify aromatase inhibitors (AID 743083); also: series mostly up to about 70 µM; nearly all actives have a fitted effect of over 55% in size
Chain of Aromatase (Homo sapiens) (P11511 whole entry, looked up): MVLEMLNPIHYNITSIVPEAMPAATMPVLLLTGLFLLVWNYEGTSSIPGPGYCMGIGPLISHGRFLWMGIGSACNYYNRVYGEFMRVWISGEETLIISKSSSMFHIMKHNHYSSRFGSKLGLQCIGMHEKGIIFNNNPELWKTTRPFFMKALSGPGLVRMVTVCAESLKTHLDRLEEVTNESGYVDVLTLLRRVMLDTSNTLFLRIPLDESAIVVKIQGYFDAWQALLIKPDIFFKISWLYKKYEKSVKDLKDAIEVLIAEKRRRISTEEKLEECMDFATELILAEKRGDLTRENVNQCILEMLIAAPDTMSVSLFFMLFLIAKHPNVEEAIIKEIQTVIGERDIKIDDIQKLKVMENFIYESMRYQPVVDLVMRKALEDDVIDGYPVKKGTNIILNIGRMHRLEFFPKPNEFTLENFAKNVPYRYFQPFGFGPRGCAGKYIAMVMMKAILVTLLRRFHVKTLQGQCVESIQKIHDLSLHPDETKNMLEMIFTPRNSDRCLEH

[13] = qHTS assay for identifying genotoxic compounds that show differential cytotoxicity against isogenic chicken DT40 cell lines with known DNA damage response pathways - Rev3 mutant cell line (AID 743014); also: nearly all actives have a fitted effect of over 55% in size
[14] = qHTS assay for identifying genotoxic compounds that show differential cytotoxicity against isogenic chicken DT40 cell lines with known DNA damage response pathways - Rad54/Ku70 mutant cell line (AID 743015); also: nearly all actives have a fitted effect of over 60% in size
[15] = qHTS assay to identify small molecule antagonists of the androgen receptor (AR) signaling pathway using the MDA cell line - cell viability counter screen (AID 743041; also: nearly all actives have a fitted effect of over 45% in size)
Outline: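 MDA-kb2 AR-luc human breast carcinoma cells (MMTV-luciferase, AR/GR responsive) were treated with compounds plus R1881 agonist for 16 h at 37 °C. Viability was read as CellTiter-Fluor fluorescence in the same wells as the reporter assay.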

Measured: Potency

CNC(=O)C(c1ccccc1)c1ccccc1
inactive: [1] | [3] | [4] | [5] | [6] | [7] | [8] | [9] | [10] | [11] | [12] | Aromatase (Homo sapiens)
active: [2] 61.1 µM

NS(=O)(=O)c1ccc(Cl)c(S(N)(=O)=O)c1
inactive: [1] | [2] | [13] | [3] | [4] | [5] | [6] | [7] | [8] | [9] | [10] | [11] | [12] | Aromatase (Homo sapiens)

FC(F)(F)/C(=N\OCC1OCCO1)c1ccc(Cl)cc1
inactive: [1] | [2] | [14] | [3] | [4] | [6] | [7] | [8] | [9] | [10] | [11] | [12] | Aromatase (Homo sapiens)

CC1=NN(c2ccc(S(=O)(=O)O)cc2)C(=O)C1N=Nc1ccccc1 (centres undefined)
inactive: [1] | [2] | [13] | [3] | [5] | [6] | [7] | [8] | [9] | [10] | [11] | Aromatase (Homo sapiens)

CCCOC(=O)CCCCC(=O)OCCC
inactive: [1] | [2] | [14] | [3] | [15] | [4] | [5] | [6] | [7] | [8] | [9] | [10] | [11] | Aromatase (Homo sapiens)

CCCCCCCCOC(C)=O
inactive: [1] | [2] | [14] | [3] | [15] | [4] | [5] | [6] | [7] | [8] | [9] | [10] | [11] | [12] | Aromatase (Homo sapiens)

Oc1ccccc1Cc1ccccc1O
inactive: [1] | [2] | [13] | [3] | [15] | [4] | [6] | [10] | [11] | [12] | Aromatase (Homo sapiens)

Cc1nc2ccccc2c(=O)o1
inactive: [1] | [2] | [13] | [3] | [15] | [5] | [6] | [7] | [8] | [9] | [10] | [11] | [12] | Aromatase (Homo sapiens)

Nc1ccc(S(=O)(=O)NC(=O)c2ccccc2)cc1
inactive: [1] | [2] | [14] | [3] | [15] | [4] | [6] | [7] | [8] | [9] | [10] | [11] | [12] | Aromatase (Homo sapiens)

CC(C)CCCCCCOC(=O)C1CCCCC1C(=O)OCCCCCCC(C)C (centres undefined)
inactive: [1] | [2] | [14] | [3] | [15] | [4] | [5] | [6] | [8] | [9] | [10] | [11] | [12] | Aromatase (Homo sapiens)
